# Results: PubChem BioAssay (EPA / NIEHS)
# Values joined by “and” are separate entries in the source; they are usually repeats but may differ in a detail not shown here. Equal entries are not always repeated. Records with an inconclusive call do not appear. A structure can be active in one record and inactive in another. Active and inactive are the calls of the source. How the source made its calls, unless noted: active means hit-call score of the fitted dose curve at least 0.9, where 1 is the maximum; inactive means score below 0.9.
# Read-out: Monocyte Chemoattractant Protein-1 (MCP1), CCL2 (gene 6347)
# Assay: BSK_hDFCGF_MCP1: BioMAP Diversity Plus: hDFCGF Assay for Monocyte Chemoattractant Protein-1 (MCP1) Biomarker Activity (AID 2284285)
# Conditions: primary human foreskin fibroblasts
# Summary of the method: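 MCP-1 ELISA readout was taken 24 hours after dosing primary human dermal fibroblasts in the hDFCGF system, with DMSO as baseline. Parallel sulforhodamine B staining of total protein tracked overt cytotoxicity.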
SMILES,AC50,outcome
CCOC(=O)c1ccccc1C(=C1C=C(Br)C(=O)C(Br)=C1)c1cc(Br)c(O)c(Br)c1,3.51 µM (active) and 3.62 µM (active),–
O=C1CCCN1CCO,–,inactive
O=C(c1ccc(O)cc1)c1ccc(O)cc1O,–,inactive
C=C[Si](OC(C)=O)(OC(C)=O)OC(C)=O,–,inactive
CCCCC(CC)COCC1CO1 (stereo unspecified),–,inactive
CO[Si](OC)(OC)c1ccccc1,–,inactive
Nc1ccc(N)c(Cl)c1,28.9 µM (active),–
CN1C(=O)N(C)C(O)C1O (stereo unspecified),–,inactive
CCO[Si](C)(OCC)OCC,–,inactive

# Read-out: Intercellular Adhesion Molecule 1 (ICAM1), ICAM1 (gene 3383)
# Assay: BSK_hDFCGF_ICAM1: BioMAP Diversity Plus: hDFCGF Assay for Intercellular Adhesion Molecule 1 (ICAM1) Biomarker Activity (AID 2284287)
# Conditions: primary human foreskin fibroblasts
# Summary of the method: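 ICAM-1 ELISA readout 24 h after dosing, DMSO as baseline, in human dermal foreskin fibroblast cultures. Cytotoxicity checked in parallel wells by SRB staining (0.1% SRB, 10% TCA fixation, 560 nm).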
SMILES,AC50,outcome
CCOC(=O)c1ccccc1C(=C1C=C(Br)C(=O)C(Br)=C1)c1cc(Br)c(O)c(Br)c1,4.29 µM (active) and 4.91 µM (active),–
O=C1CCCN1CCO,–,inactive
O=C(c1ccc(O)cc1)c1ccc(O)cc1O,–,inactive
C=C[Si](OC(C)=O)(OC(C)=O)OC(C)=O,–,inactive
CCCCC(CC)COCC1CO1 (stereo unspecified),–,inactive
CO[Si](OC)(OC)c1ccccc1,–,inactive
Nc1ccc(N)c(Cl)c1,–,inactive
CN1C(=O)N(C)C(O)C1O (stereo unspecified),–,inactive
CCO[Si](C)(OCC)OCC,–,inactive

# Read-out: TIMP metallopeptidase inhibitor 2 (TIMP2), TIMP2 (gene 7077)
# Assay: BSK_hDFCGF_TIMP2: BioMAP Diversity Plus: hDFCGF Assay for TIMP metallopeptidase inhibitor 2 (TIMP2) Biomarker Activity (AID 2284289)
# Conditions: primary human foreskin fibroblasts
# Summary of the method: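 Primary human foreskin fibroblasts in the hDFCGF system, dosed for 24 h; TIMP-2 level measured by ELISA, fitted in the positive direction against DMSO; cytotoxicity checked in parallel by sulforhodamine B total protein staining.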
SMILES,AC50,outcome
CCOC(=O)c1ccccc1C(=C1C=C(Br)C(=O)C(Br)=C1)c1cc(Br)c(O)c(Br)c1,3.49 µM (active) and 3.46 µM (active),–
O=C1CCCN1CCO,–,inactive
O=C(c1ccc(O)cc1)c1ccc(O)cc1O,–,inactive
C=C[Si](OC(C)=O)(OC(C)=O)OC(C)=O,–,inactive
CCCCC(CC)COCC1CO1 (stereo unspecified),–,inactive
CO[Si](OC)(OC)c1ccccc1,–,inactive
Nc1ccc(N)c(Cl)c1,28.1 µM (active) and 28.9 µM (active),–
CN1C(=O)N(C)C(O)C1O (stereo unspecified),–,inactive
CCO[Si](C)(OCC)OCC,–,inactive

# Read-out: Thrombomodulin, THBD (gene 7056)
# Assay: BSK_LPS_Thrombomodulin: BioMAP Diversity Plus: LPS Assay for Thrombomodulin Biomarker Activity (AID 2284296)
# Conditions: primary human HUVEC with PBMC
# Summary of the method: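 Thrombomodulin on the surface of LPS-activated endothelial/PBMC co-cultures was quantified by ELISA at 24 hours post-dosing, with DMSO as baseline. Parallel SRB total-protein staining flagged overt cytotoxicity.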
SMILES,AC50,outcome
CCOC(=O)c1ccccc1C(=C1C=C(Br)C(=O)C(Br)=C1)c1cc(Br)c(O)c(Br)c1,10.3 µM (active),inactive
O=C1CCCN1CCO,–,inactive
O=C(c1ccc(O)cc1)c1ccc(O)cc1O,–,inactive
C=C[Si](OC(C)=O)(OC(C)=O)OC(C)=O,–,inactive
CCCCC(CC)COCC1CO1 (stereo unspecified),–,inactive
CO[Si](OC)(OC)c1ccccc1,–,inactive
Nc1ccc(N)c(Cl)c1,–,inactive
CN1C(=O)N(C)C(O)C1O (stereo unspecified),–,inactive
CCO[Si](C)(OCC)OCC,–,inactive

# Read-out: CD69, CD69 (gene 969)
# Assay: BSK_LPS_CD69: BioMAP Diversity Plus: LPS Assay for CD69 Biomarker Activity (AID 2284303)
# Conditions: primary human HUVEC with PBMC
# Summary of the method: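 CD69 surface levels were read by ELISA after 24 h chemical treatment of an LPS-stimulated HUVEC plus PBMC co-culture; positive-direction fit against DMSO vehicle.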
SMILES,AC50,outcome
CCOC(=O)c1ccccc1C(=C1C=C(Br)C(=O)C(Br)=C1)c1cc(Br)c(O)c(Br)c1,8.66 µM (active) and 7.45 µM (active),–
O=C1CCCN1CCO,–,inactive
O=C(c1ccc(O)cc1)c1ccc(O)cc1O,–,inactive
C=C[Si](OC(C)=O)(OC(C)=O)OC(C)=O,–,inactive
CCCCC(CC)COCC1CO1 (stereo unspecified),–,inactive
CO[Si](OC)(OC)c1ccccc1,–,inactive
Nc1ccc(N)c(Cl)c1,4.71 µM (active) and 1.81 µM (active),–
CN1C(=O)N(C)C(O)C1O (stereo unspecified),–,inactive
CCO[Si](C)(OCC)OCC,–,inactive

# Tested on: IYD (gene 389434)
# Assay: CCTE_GLTED_hIYD: CCTE's human Iodotyrosine Deiodinase (xIYD) Inhibition Assay, Great Lakes Toxicology and Ecology Division (GLTED) Lab (AID 2284317; active means hit-call score of the fitted dose curve at least 0.9, where 1 is the maximum;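 further: cell-free human IYD enzyme made in baculovirus insect cells; iodide freed from monoiodotyrosine measured by cerium arsenite color change at 420 nm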)
# Conditions: not given
# Summary of the method: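 Deiodination of MIT by insect-cell-produced human IYD is measured after a 3 h incubation with test chemical. Free iodide passes through a Dowex column and accelerates Sandell-Kolthoff Ce4+ reduction, read at 420 nm; run in triplicate.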
SMILES,AC50,outcome
Oc1ccc(Cl)cc1Cc1cc(Cl)ccc1O,100 µM (active),–
CCCCCCCC/C=C\CCCCCCCC(=O)O,41 µM (active),–
CCCCCCCC/C=C\CCCCCCCC(=O)OCCO,128 µM (active),–
CC/C=C\C/C=C\C/C=C\CCCCCCCC(=O)O,–,inactive
O=C(Nc1cccc(C(F)(F)F)c1)c1cc(Br)cc(Br)c1O,100 µM (active),–
CCCCCCCC[N+](C)(CCCCCCCC)CCCCCCCC,27.2 µM (active),–
CCCCC/C=C\C/C=C\CCCCCCCC(=O)OC,–,inactive
O=S(=O)(O)c1ccccc1C=Cc1ccc(-c2ccc(C=Cc3ccccc3S(=O)(=O)O)cc2)cc1,100 µM (active),–
CC(C)(C)c1ccc(-c2ccc(C(C)(C)C)cc2)cc1,–,inactive
O=C(Nc1ccccc1)c1ccccc1O,–,inactive
CCN(CCC#N)c1ccc(N=Nc2c(Cl)cc([N+](=O)[O-])cc2Cl)cc1,152 µM (active),–
CCCCCCCCCCCCCOP(=O)(O)O,40.2 µM (active),–

# Tested on: not listed separately
# Assay: CCTE_Mundy_HCI_iCellGluta_NOG_NeuriteLength: CCTE's Neurite Outgrowth Assay in iCellGluta cells for Neurite Length, Mundy Lab (AID 2284318; active means hit-call score of the fitted dose curve at least 0.9, where 1 is the maximum)
# Conditions: not given
# Summary of the method: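 Automated high-content imaging of betaIII-tubulin (Alexa Fluor-488) and Hoechst-stained cells gave neurite length, normalized to the DMSO baseline.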
SMILES,AC50,outcome
Nc1ncn([C@@H]2O[C@H](CO)[C@@H](O)[C@H]2O)c(=O)n1,7.87 µM (active),–
N[C@H]1C(O)O[C@H](CO)[C@H](O)[C@@H]1O (stereo partly specified),–,inactive
CC1(C)S[C@@H]2[C@H](NC(=O)COc3ccccc3)C(=O)N2[C@H]1C(=O)O,–,inactive

# Tested on: not listed separately
# Assay: CCTE_Deisenroth_5AR_NBTE_donor: CCTE's 5alpha-reductase NanoBRET Target Engagement Assay […], Deisenroth Lab (AID 2284319)
# Conditions: actives raise or lower the signal
# Summary of the method: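 HEK293T cells transiently expressing SRD5A2-NanoLuc, exposed 5 h to chemicals (8 points, 10 nM - 29.9 uM), with testosterone tracer for the final 2 h. Donor luminescence at 460 nm read after Nano-Glo substrate plus extracellular NanoLuc inhibitor; bidirectional fit versus DMSO.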
SMILES,outcome,AC50
Cc1ccc(C(C)c2ccc(C)c(C)c2)cc1C,inactive,–
C1CN(SSN2CCOCC2)CCO1,inactive,–
Oc1ccc(Cl)cc1Cc1cc(Cl)ccc1O,inactive,–
CC1=NN(c2cc(S(=O)(=O)O)ccc2Cl)C(=O)C1N=Nc1ccccc1 (stereo unspecified),inactive,–
COC(=O)c1c(C)cc(O)c(C)c1O,inactive,–
CCCCCCCC/C=C\CCCCCCCC(=O)O,inactive,–
CCCCCCCC[N+](C)(CCCCCCCC)CCCCCCCC,–,11.4 µM (active)
CCCc1ccc(OC)cc1,inactive,–
CCN(CCC#N)c1ccc(N=Nc2c(Cl)cc([N+](=O)[O-])cc2Cl)cc1,inactive,–
CN(C)c1ccc(C(=N)c2ccc(N(C)C)cc2)cc1,inactive,–
